{"source": "PubChem BioAssay AID1259343", "about": "(VanderVen Lab, College of Veterinary Medicine, Cornell …, 2017)", "note": "The whole screen tested about 6,200 compounds, of which about 2,900 (47%) were called active. Rule as the data show it: active = inhibition above about 50%; inactive = the rest. So high a share suggests a set chosen from earlier hits. The list shows a part of the results."}
{"assay": "Mycobacterium tuberculosis growth inhibition, primary screen (AID 1259343)", "details": "inhibition: at 10 µM, active compounds read high; outcome: 10 uM"}
{"smiles": "COc1cc2c(cc1/C=C/C(=O)N1CCc3ccccc31)OC(C)C2", "note": "(stereo not given)", "inhibition": "59.3% (active)"}
{"smiles": "O=C1C(=C2SCCS2)CCCC12CC2c1ccccc1", "note": "(stereo not given)", "inhibition": "50.8% (active)"}
{"smiles": "CCCc1cc(=O)[nH]c(-n2nc(C)cc2NC(=O)C2c3ccccc3Oc3ccccc32)n1", "inhibition": "99% (active)"}
{"smiles": "COc1ccc(NC(C)c2nc(-c3ccco3)no2)cc1", "note": "(stereo not given)", "inhibition": "94.9% (active)"}
{"smiles": "CC(=O)[C@H]1CCC2C3CCC4=CC(=O)CC[C@]4(C)C3CC[C@@]21C", "note": "(stereo not given in full)", "inhibition": "49.6% (inactive)"}
{"smiles": "Cc1nnsc1C(=O)N1CCCC(C(=O)Nc2cccc(-c3ccc(F)cc3)c2)C1", "note": "(stereo not given)", "inhibition": "17.2% (inactive)"}
{"smiles": "O=C(COc1cccc(Cl)c1)N1CCC(CCc2ccc3c(c2)OCO3)CC1", "inhibition": "43.2% (inactive)"}
{"smiles": "Cc1cc(N2CCCCC2)nc(Nc2ccc(NS(=O)(=O)c3ccc4nc(C)sc4c3)cc2)n1", "inhibition": "25.5% (inactive)"}
{"smiles": "CCCOc1ccc(C=C2SC(=S)NC2=O)cc1", "inhibition": "86.5% (active)"}
{"smiles": "Cc1cc2n(c1)CCn1c(C)ccc1-2", "inhibition": "-18.7% (inactive)"}
{"smiles": "COc1ccc(CN(C)C(=O)NCC2Cc3ccccc3O2)cc1", "note": "(stereo not given)", "inhibition": "-43.1% (inactive)"}
{"smiles": "CC(NC(=O)COC(=O)c1ccccc1O)c1cccs1", "note": "(stereo not given)", "inhibition": "88.8% (active)"}
{"smiles": "COc1ccc(C(=O)Nc2nc(-c3ccccc3)cs2)cc1", "inhibition": "22.9% (inactive)"}
{"smiles": "O=C(Nc1ncc(-c2ccccc2)s1)C1CSCCS1", "note": "(stereo not given)", "inhibition": "95.8% (active)"}
{"smiles": "Cc1nn(-c2ccccc2)c2[nH]c(=O)c(C#N)c(-c3cccs3)c12", "inhibition": "64.4% (active)"}
{"smiles": "COc1cccc(-c2cc(C(=O)O)n3nc(-c4ccccc4)cc3n2)c1", "inhibition": "104% (active)"}
{"smiles": "c1ccc(CSc2nn3cc(-c4ccccc4)nc3s2)cc1", "inhibition": "16.3% (inactive)"}
{"smiles": "FC(F)(F)CN1CCC(NCc2ccc(-c3ccccc3Cl)s2)C1", "note": "(stereo not given)", "inhibition": "26.6% (inactive)"}
{"smiles": "Cc1nc(-n2nc(C3CC3)cc2NC(=O)c2ccccc2F)[nH]c(=O)c1C", "inhibition": "-15.9% (inactive)"}
{"smiles": "CN=c1scc(-c2cccc(Br)c2)n1N=Cc1cccc(O)c1O", "inhibition": "17.2% (inactive)"}
{"smiles": "S=C(NCC1COc2ccccc2O1)NC1CC2CCC1C2", "note": "(stereo not given)", "inhibition": "-18.9% (inactive)"}
{"smiles": "CCCc1cc(=O)[nH]c(-n2nc(C)cc2NC(=O)c2ccc(Br)cc2)n1", "inhibition": "99.8% (active)"}
{"smiles": "Cc1cccc(C)c1NC(=O)C[N+](C)(C)C", "inhibition": "65.2% (active)"}
{"smiles": "COc1ccc(Oc2ccc(C(=O)NCCN3CCNC3=O)cc2)cc1", "inhibition": "73.9% (active)"}
{"smiles": "O=C(CCc1ccccc1)C1CCCN(Cc2nc(-c3ccc(Cl)cc3)no2)C1", "note": "(stereo not given)", "inhibition": "73.2% (active)"}
{"smiles": "O=C(NC(=S)NC1CCCCCCC1)c1ccco1", "inhibition": "63.9% (active)"}
{"smiles": "COC(=O)c1ccccc1NC(=O)c1cc(-c2cccs2)n(C2CCS(=O)(=O)C2)n1", "note": "(stereo not given)", "inhibition": "42.9% (inactive)"}
{"smiles": "O=C(NCCc1ccccc1Cl)c1cccc2ccnn12", "inhibition": "44.4% (inactive)"}
{"smiles": "FC(F)(F)c1cccc(N2CCC(N=Cc3ccccn3)=N2)c1", "inhibition": "93.2% (active)"}
{"smiles": "Fc1ccc(-c2noc3nc(OCc4ncccn4)ccc23)cc1", "inhibition": "46% (inactive)"}
{"smiles": "CCCc1cc(=O)[nH]c(-n2nc(C)cc2NC(=O)C(C)(C)CCl)n1", "inhibition": "102% (active)"}
{"smiles": "O=c1c2ccccc2nc(SCc2ccc([N+](=O)[O-])cc2)n1CC1CCCO1", "note": "(stereo not given)", "inhibition": "26.6% (inactive)"}
{"smiles": "CCC(C)C(=O)Nc1ccc(Cl)c2cccnc12", "note": "(stereo not given)", "inhibition": "-29.8% (inactive)"}
{"smiles": "COc1ccc(-c2c(O)c3c(OC)c4c(cc3oc2=O)OC(C)(C)C=C4)cc1", "inhibition": "63.3% (active)"}
{"smiles": "Cc1cc(C(=O)N2CCCC(C(=O)c3ccc(-c4ccccc4)cc3)C2)no1", "note": "(stereo not given)", "inhibition": "79.4% (active)"}
{"smiles": "CCc1c(C)nc(-n2nc(C)cc2NC(=O)c2cc(=O)c3ccccc3o2)[nH]c1=O", "inhibition": "101% (active)"}
{"smiles": "CN(C)C=Nc1nc(-c2ccccc2)c(-c2ccccc2)s1", "inhibition": "15.9% (inactive)"}
{"smiles": "Cc1ccc(C#N)cc1S(=O)(=O)Nc1nnc(C(C)C)s1", "inhibition": "31.9% (inactive)"}
{"smiles": "CC(=O)N1N=C(c2ccco2)OC1C(=O)N[C@@H]1C[C@@H]2C[C@H](C1C)C2(C)C", "note": "(stereo not given in full)", "inhibition": "8.4% (inactive)"}
{"smiles": "CC(Cc1ccccc1F)NCc1noc(-c2ccc3c(c2)OCO3)n1", "note": "(stereo not given)", "inhibition": "59.5% (active)"}
{"smiles": "CC(C)(C)c1nc(COc2cccc3c2CCCC3O)no1", "note": "(stereo not given)", "inhibition": "5.49% (inactive)"}
{"smiles": "CCc1ccc(CNC(=O)c2cc(F)ccc2Br)s1", "inhibition": "59.5% (active)"}
{"smiles": "COc1ccc(-n2nnc3c(SCc4cccc(F)c4)ncnc32)cc1", "inhibition": "88.2% (active)"}
{"smiles": "O=C(CC1CCCC1)Nc1ccc(S(=O)(=O)C(F)F)cc1", "inhibition": "11.8% (inactive)"}
{"smiles": "CCOC(=O)COc1ccc2c(=O)c(-c3ccccc3)c(C)oc2c1", "inhibition": "41.9% (inactive)"}
{"smiles": "CCC1C=CCN1C(=O)c1cc(COc2ccc3sc(C)nc3c2)on1", "note": "(stereo not given)", "inhibition": "94.8% (active)"}
{"smiles": "CC(Cc1cccnc1)NCc1nc(Cc2ccccc2F)no1", "note": "(stereo not given)", "inhibition": "33.9% (inactive)"}
{"smiles": "N#CC(=CC=Cc1ccc([N+](=O)[O-])o1)c1nc2ccccc2[nH]1", "inhibition": "101% (active)"}
{"smiles": "CC(=O)N[C@@H]1C[C@H](Cc2ccccc2)O[C@H](c2ccc(Cl)cc2)C1", "inhibition": "61% (active)"}
{"smiles": "O=C(NNS(=O)(=O)c1ccc2c(c1)OCCO2)c1cc2c(s1)CCCCC2", "inhibition": "20.9% (inactive)"}
{"smiles": "CCOC(=O)C(C)Sc1ncnc2c1nnn2Cc1ccc(Cl)cc1", "note": "(stereo not given)", "inhibition": "50.4% (active)"}
{"smiles": "N#CC(=Cc1cccc2ccccc12)c1ccccn1", "inhibition": "22.6% (inactive)"}
{"smiles": "CC(C)c1ccc(C2N=C(N)Nc3nc4ccccc4n32)cc1", "note": "(stereo not given)", "inhibition": "13.8% (inactive)"}
{"smiles": "COc1ccc(CCN(Cc2ccc(C)o2)C(=O)CN(C(=O)c2ccccc2Cl)C2CC2)cc1OC", "inhibition": "-5.97% (inactive)"}
{"smiles": "O=C(Nc1ccc(-c2cccc(F)c2)cc1)C1CCCN(C(=O)C2CCOCC2)C1", "note": "(stereo not given)", "inhibition": "76.7% (active)"}
{"smiles": "Clc1ccc(C2=Nn3c(nnc3C3CCCCC3)SC2)c(Cl)c1", "inhibition": "-20.9% (inactive)"}
{"smiles": "c1ccc(CCCc2nc(-c3ccccn3)no2)cc1", "inhibition": "30.6% (inactive)"}
{"smiles": "CC(Cc1cnccn1)NC(=O)CCc1nnc(CCC2CCCCC2)o1", "note": "(stereo not given)", "inhibition": "33.8% (inactive)"}
{"smiles": "O=S(=O)(c1cccc(Br)c1)N1CCCN(c2ncc(C(F)(F)F)cc2Cl)CC1", "inhibition": "45% (inactive)"}
{"smiles": "COc1cncc(-c2ccc(NC(C)=O)cc2)c1", "inhibition": "85% (active)"}
